L3MBTL1 inh – L3MBTL1 (human) inhibition | Q9Y468 | AlphaScreen L3MBTL1–H3K9me1 peptide binding | Potency, µM (titrated, usually from 57.1 µM), for inactives: at the top dose activity, negative = inhibition, actives largely listed as inhibitors | 230,000 tested, 0.66% active; note: % is set by controls: 0 for no effect and ±100 for the full control effect; nearly all actives have a fitted effect of over 60% in size
Target sequence (Q9Y468 whole entry, looked up): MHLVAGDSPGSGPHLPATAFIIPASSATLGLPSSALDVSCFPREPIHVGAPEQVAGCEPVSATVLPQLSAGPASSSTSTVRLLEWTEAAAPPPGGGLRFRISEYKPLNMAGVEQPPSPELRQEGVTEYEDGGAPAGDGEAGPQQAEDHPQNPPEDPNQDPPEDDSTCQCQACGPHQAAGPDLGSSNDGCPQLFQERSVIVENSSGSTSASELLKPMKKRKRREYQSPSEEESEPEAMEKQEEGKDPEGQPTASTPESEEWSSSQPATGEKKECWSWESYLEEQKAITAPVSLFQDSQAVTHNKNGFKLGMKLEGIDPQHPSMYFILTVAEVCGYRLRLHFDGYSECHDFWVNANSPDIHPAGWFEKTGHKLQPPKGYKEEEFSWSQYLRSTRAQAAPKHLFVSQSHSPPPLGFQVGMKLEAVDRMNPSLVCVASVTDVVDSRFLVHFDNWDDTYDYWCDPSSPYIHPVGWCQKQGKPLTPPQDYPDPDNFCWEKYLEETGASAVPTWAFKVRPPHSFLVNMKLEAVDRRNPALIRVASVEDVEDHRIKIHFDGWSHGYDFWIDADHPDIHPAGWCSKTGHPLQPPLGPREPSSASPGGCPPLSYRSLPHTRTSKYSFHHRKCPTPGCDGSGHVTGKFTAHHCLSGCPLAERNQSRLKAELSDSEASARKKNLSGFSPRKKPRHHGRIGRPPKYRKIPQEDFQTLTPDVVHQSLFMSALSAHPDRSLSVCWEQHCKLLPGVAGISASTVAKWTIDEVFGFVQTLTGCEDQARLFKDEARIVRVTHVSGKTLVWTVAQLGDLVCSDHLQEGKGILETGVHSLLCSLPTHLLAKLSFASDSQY
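L3MBTL1 50 nM + b-AHA-H3(1-15)K9me1 75 nM, 30 min RT; compound added, 30 min RT; streptavidin donor/Ni-chelate acceptor beads 10 ug/mL each final, 30 min RT dark; AlphaScreen read.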
JMJD2A Tudor inh – JMJD2A Tudor domain (human) inhibition. O75164. AlphaScreen JMJD2A-Tudor / H3K4me3 peptide binding. Potency, µM (doses to about 114 µM), for the others: at the top dose activity change, negative = inhibition, usual class: inhibitors. 390,000 tested, 4.4% active; note: % is set by controls: 0 for no effect and ±100 for the full control effect; nearly all actives have a fitted effect of over 50% in size
Sfp inh – blocks B. subtilis Sfp PPTase activity; Biochemical Sfp PPTase activity, qHTS; Potency, µM, without a hit: largest response in the series, negative = inhibition, hits mostly inhibitors; 310,000 tested, 3.5% active;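 note: the enzyme is Sfp with the accession as filed and its product quenches rhodamine fluorescence; 0% = enzyme reaction without inhibitor and -100% = no enzyme wells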
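After 15 min at room temperature with compound, 15 nM Sfp received 5 uM rhodamine-CoA plus 12.5 uM BHQ-2-ybbR (50 mM Hepes pH 7.6, 10 mM MgCl2). Rate came from the fluorescence difference over 30 min, ex 525/em 598 nm.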
G9a block – blocks human histone lysine methyltransferase G9a | Q96KQ7 | G9a H3K9 monomethylation, AlphaScreen, 2 h | Potency, µM (series often up to 102 µM), for the others: top-dose activity, negative = inhibition, actives largely listed as inhibitors | 350,000 tested, 8.8% active | AID 504332; note: % is set by controls: 0 for no effect and ±100 for the full control effect; nearly all actives have a fitted effect of over 75% in size
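Quantitative HTS format: methyltransferase activity on a biotin-tagged H3K9 peptide is measured by AlphaScreen, using a rabbit anti-monomethyl-H3K9 antibody with streptavidin donor and anti-IgG acceptor beads. Final levels are 20 nM enzyme, 500 nM peptide, 20 uM SAM; 2 h RT.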
BAZ2B inh – blocks human BAZ2B; Q9UIF8; 360,000 tested, 4.4% active; AlphaScreen BAZ2B-H3K14Ac peptide displacement; Potency, µM (doses to about 114 µM), inactives show top-dose activity change, negative = inhibition, hits mostly inhibitors; note: % is set by controls: 0 for no effect and ±100 for the full control effect; nearly all actives have a fitted effect of over 60% in size
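AlphaScreen luminescence quantifies BAZ2B engagement of H3K14Ac peptide; the protein and biotinylated peptide are both at 50 nM final, buffer PBS pH 7.4 with 0.01% Tween-20, all steps at room temperature.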
HP1b binding inh – blocks HP1-beta chromodomain binding to methylated histone tails; 390,000 tested, 0.56% active; Potency, µM (top dose mostly 114 µM), without a hit: at the top dose activity change, negative = inhibition, actives largely listed as inhibitors; AID 540317; AlphaScreen HP1-beta / biotin-H3K9me3 peptide binding; P83916; note: nearly all actives have a fitted effect of over 70% in size
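HP1-beta protein (50 nM final) preincubated 30 min at room temperature with biotinylated H3(1-18)K9me3 peptide (50 nM) in PBS pH 7.4, 0.01% Tween-20, then compound added for 30 min. AlphaScreen streptavidin donor/nickel chelate acceptor beads (10 ug/mL final), 30 min dark, luminescence read.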
* hit, by the source's call; ? = inconclusive; · = not tested or not shown; [ ] = remark or other dose. This is a sample that favours compounds with a hit; in the whole collection about 12% have one here. Calls come from the whole dose curve; as a rule, active = well fitted curve in the direction sought with a large enough effect; inconclusive = small, poorly fitted or top-dose-only effect, or another doubt; inactive = no such curve, though single readings can be large; an effect the other way counts as inactive or inconclusive. Potency is the fitted concentration of half-maximal effect.

SMILES	L3MBTL1 inh	JMJD2A Tudor inh	Sfp inh	G9a block	BAZ2B inh	HP1b binding inh
COc1ccc(N2CCN(C(=O)c3cc4c(-c5ccccc5F)nn(C)c4s3)CC2)cc1	·	11.2µM*	·	11.2µM*	·	?
O=C(Oc1ccc(/C=N/NC(=O)c2ccccn2)cc1)c1cccc(F)c1	·	?	·	·	·	23.3%
Cc1ccc(NC(=O)Cc2nc(CCl)cs2)cc1	9.1%	?	-12.4%	8.91µM*	-34.1%	19.4%
Cc1nn(-c2ccccc2)c2nc(C3CC3)cc(C(=O)Nc3ccccc3F)c12	·	-5.5%	·	-0.6%[59 µM]	9.9%[57.1 µM]	15.5%
C=CCOC(=O)N[C@@H](CCc1ccccc1)C(C(C)=O)C(C)=O	·	·	23.1%	·	·	·
O=C(Nc1cccc(S(=O)(=O)N2CCCCC2)c1)c1ccc(N2CCCC2=O)cc1	8.2%	-6.0%	·	-7.9%[12.7 µM]	-1.1%	43.9%
Cc1nc2cc(N)ccc2n1-c1ccccc1	-15.6%	35.5µM*	-0.9%	?	-31.0%	?
C(=C1/CCCC2=C1Nc1ncnn1C2c1ccccc1)/c1ccccc1 (stereo unspecified)	-5.4%	·	50.1µM*	44.7µM*	-37.8%[57.1 µM]	·
CC(C)OC(=O)c1c(NC(=O)c2ccco2)sc2c1CCCCC2	·	43.8%	31.6µM*	-40.1%[59 µM]	35.8%	100.0%
COC(=O)c1ccc(CSCc2ccc(C(=O)OC)o2)o1	·	1.0%	4.4%	27.7%	4.9%	29.0%
OCCOCCn1c(-c2ccccc2)nc(=S)c2c1CCCC2	·	-10.3%	?	50.1µM*	5.7%	20.2%
Cc1cc(C)n(CC(=O)N/N=C/c2cc([N+](=O)[O-])ccc2O)n1	?	?	13.2%	-14.4%	39.8µM*	31.9%
O=C(NC(c1ccccc1)c1ccccc1)c1ccccc1	·	-9.0%	·	·	·	28.9%[57 µM]
CCOC(=O)c1sc2ccccc2c1S(=O)(=O)Nc1ccc(N(C)C)cc1	·	12.6µM*	·	8.91µM*	20µM*	-25.4%
COc1cccc([C@@H]2Oc3ccc(OC)cc3C(=O)[C@H]2OC(=O)N[C@H]2CCCc3ccccc32)c1	·	·	-28.8%	·	·	·
CCOc1ccc2nc3sc(C(=O)N4CCN(C)CC4)c(N)c3cc2c1	·	?	-9.5%	?	-36.6%	37.0%
CCOC(=O)/C(C#N)=C1\CCCN1CC(N)=S	0.8%	-17.8%	35.5µM*	17.8µM*	-22.7%	-25.2%
Cc1ccc(Nc2ncnc3c2cnn3-c2ccccc2)c(C)c1	·	-19.6%	·	0.3%[59 µM]	-1.0%	23.7%
N#CN1CCC(NC(=O)c2cccc(C(F)(F)F)c2)CC1	·	-8.2%	·	·	·	·
Cc1cc(C(=O)N/N=C/C(Cl)=C/c2ccccc2)c(C)o1	-2.5%	-29.0%	9.2%	13.7%[59 µM]	-25.4%	8.9%
COc1cc(NC(=O)c2ccc3oc(=O)c(S(=O)(=O)c4ccccc4)cc3c2)cc(OC)c1	·	-20.2%	·	-31.8%[59 µM]	-13.4%[57.1 µM]	22.5%
COc1ccc(C2c3[nH]c4ccccc4c3CCN2C(=O)c2cn3ccccc3n2)c(F)c1 (stereo unspecified)	-26.8%	?	4.4%	·	22.4µM*	-4.9%
Cc1ccc(S(=O)(=O)NCC2CCCO2)cc1 (stereo unspecified)	3.4%	-19.0%	14.3%	18.5%	9.8%	47.1%
CCc1nc(CN(C)C(=O)C2CCC(=O)N(CCc3cccc(F)c3)C2)no1 (stereo unspecified)	·	-10.4%	9.3%	6.6%	-9.8%	12.1%
Fc1ccc(CN2CCC(Cc3ccccc3)CC2)cc1F	6.2%	28.2µM*	-12.9%	10µM*	?	-32.9%

Screening data deposited in PubChem by National Center for Advancing Translational Sciences (NCATS).
